# According to PubChem BioAssay (NCATS):
# Records with an inconclusive call do not appear. A number with no mark means an inactive call. The source made the active and inactive calls. Calls follow the shape of the dose curve; as a rule, active = well fitted inhibition curve with a large enough effect; inconclusive = small, poorly fitted or top-dose-only effect; inactive = flat fitted curve, though single readings scatter.
# Tested on: CRL-7250
# Assay: Cytotoxic Profiling of Annotated Libraries Using Quantitative High-Throughput Screening (AID 1296008); also: nearly all actives have a fitted effect of over 60% in size
# Settings: Five cell lines viability, CellTiter-Glo ATP luminescence, 48-72 h; max response: stronger effect = lower value
# Procedure, shortened: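 Cells exposed to compounds for 48 or 72 hr at 37 degrees Celsius. Viability read as ATP-coupled luminescence with CellTiter-Glo after 10 min at room temperature.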
# % is scaled to controls: 0 for no effect and ±100 for the full control effect.
Compound,max response [%],outcome
C=CC(C)(O)CC/C=C(\C)C(=O)O[C@H]1[C@H](O)[C@@H](CO)O[C@@H](OC(=O)[C@]23CCC(C)(C)CC2C2=CCC4[C@@]5(C)CC[C@H](O[C@@H]6O[C@H](CO[C@@H]7OC[C@H](O)[C@H](O)[C@H]7O[C@@H]7OC[C@@H](O)[C@H](O)[C@H]7O)[C@@H](O)[C@H](O)[C@H]6O)C(C)(C)C5CC[C@@]4(C)[C@]2(C)CC3)[C@@H]1OC1OC(C)C(O[C@@H]2OC[C@@H](O)[C@H](O[C@@H]3OC[C@@H](O)[C@H](O)[C@H]3O)[C@H]2O)C(O)C1O (some centres not stated),-5.86,
COC(=O)C1(C)CCC(O)C2(C)c3c(O)cc(C(C)C)cc3C(O)C(OC(C)=O)C12 (configuration not stated),,inactive
OC1(c2ccc(Cl)cc2)c2ccccc2C2=NCCN21 (configuration not stated),,inactive
COc1cc(C(=O)O[C@H]2[C@@H]3C=CO[C@@H](O[C@@H]4O[C@H](CO)[C@@H](O)[C@H](O)[C@H]4O)[C@@H]3[C@@]3(CO)O[C@@H]23)ccc1O,-1.79,
C/C=C(\C)C(=O)OC1CC2C(CC=C3CC(OC4CC(OC)C(OC5CC(OC)C(OC6OC(C)C(OC7OC(CO)C(O)C(O)C7O)C(OC)C6O)C(C)O5)C(C)O4)CCC32C)C2(O)CCC(C(C)=O)C12C (configuration not stated),,inactive
CC(=O)OC12C(O)C(C)C3(O)C4C=C(C)C(=O)C4CC(CO)=CC3C1C2(C)C (configuration not stated),1.13,
CCC1NC(=O)C2C(Cl)C(Cl)CN2C(=O)C(C(C)O)NC(=O)CC(c2ccccc2)NC(=O)C(CO)NC1=O (configuration not stated),3.8,
CC(=O)OC1CC(O)C2(C)C(CC(OC(C)=O)C3(C)C2CCC2(C)C(c4ccoc4)C(=O)C4OC423)C1(C)C (configuration not stated),-9.87,
C=C(C)[C@H]1O[C@H]2CC[C@@]3(C)[C@@](O)(CC[C@H]4[C@@H]5OC(C)(C)[C@H]6C[C@@H]7C(=C)Cc8c(Cl)cc9[nH]c(c5c9c8[C@@]76O)[C@@]43C)[C@]23O[C@@H]3[C@H]1O,-5.7,
CN(C(=O)Cc1ccccc1)C(CN1CCCC1)c1ccccc1 (configuration not stated),0.97,
C1=C2CCCN[C@H]2[C@@H]2C[C@H]1[C@H]1CCCCN1C2,,inactive
CCC(C)(C#N)O[C@@H]1O[C@H](CO)[C@@H](O)[C@H](O)[C@H]1O (some centres not stated),-24.5,
CN1C(=O)c2ccccc2NC(=O)[C@]12O[C@@H]2c1ccccc1,-12.4,
CC1=C2C(=O)C3[C@@H](CC=C4C[C@@H](O)CC[C@@]43C)[C@@H]2CC[C@]12O[C@@H]1C[C@H](C)CN[C@H]1[C@H]2C (some centres not stated),,inactive
COC(=O)[C@@]12C(=O)C(C)C(=O)[C@]1(C)C(C)=C[C@H]1[C@]3(C=O)CC[C@H](OC(C)=O)C(C)(C)[C@H]3CC[C@@]12C (some centres not stated),,inactive
CC(N)Cc1c[nH]c2ccccc12 (configuration not stated),-5.98,
C/C=C(\C)C(=O)OC1CC2C(C)(C)OC(=O)CC(OC(C)=O)C2(C)C2CC(OC(=O)C(C)C)C3(C)C(c4ccoc4)CC4OC43C12C (configuration not stated),,inactive
CC(C)[C@@H](CN1CC[C@@](C)(c2cccc(O)c2)[C@@H](C)C1)NC(=O)[C@H]1Cc2ccc(O)cc2CN1,,inactive
Cc1cn(C[C@H](N)C(=O)O)c(=O)n(Cc2cc(-c3ccccc3)sc2C(=O)O)c1=O,-1.8,
C[C@@]12C[C@@H](c3ccoc3)OC(=O)C1CC[C@]1(C)[C@H]2[C@H]2C=C[C@]1(O)C(=O)O2 (some centres not stated),,inactive
COC1CC(O[C@H]2CC[C@@]3(C)C(=CCC4C3C(O)[C@@H](O)[C@]3(C)[C@@H](C(C)=O)CC[C@]43O)C2)OC(C)C1OC1CC(OC)C(OC2OC(C)C(O)C(O)C2O)C(C)O1 (some centres not stated),-8.18,
CN1CCC[C@@H]1Cc1c[nH]c2ccc(Nc3ncccc3[N+](=O)[O-])cc12,,inactive
COc1cc2c(cc1OC)[C@@]13CCN4CC5=CCO[C@H]6CC(=O)N2[C@H]1[C@H]6[C@H]5C[C@H]43,-0.912,
CCc1[nH]c2ccc(OC)cc2c1CCN(C)C,2.45,
C/C=C(\C)C(=O)OC1C(C)OC(OC2C(C)OC(OC3CCC4(C)C(=CCC5C4CCC4(C)C(C(C)OC6OC(COC7OC(CO)C(O)C(O)C7O)C(O)C(O)C6O)CCC54O)C3)CC2OC)C(O)C1OC (configuration not stated),-8.85,
Oc1ccc2c3c1O[C@H]1[C@H](N(CCCl)CCCl)CC[C@@]4(O)[C@@H](C2)N(CC2CC2)CC[C@]314,-3.35,
COC(=O)C1(C)CCC(=O)C2(C)c3c(O)cc(C(C)C)cc3C(O)C(OC(C)=O)C12 (configuration not stated),-1.03,
